40 compounds from PubChem BioAssay (NCI) can be followed below.

Where “and” joins values, the source holds several entries; their conditions need not be identical. Identical values can stand only once. About 83,000 compounds went through this panel and 20% of them were active in at least one assay; those are over-represented in the sample as a whole.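 Activity criterion: percent growth below 10, measured after cells in 96-well plates were exposed to a single compound concentration for 48 hours.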 Calls of active or inactive are those of the source.

The subject of this experiment is HL-60(TB) leukemia. The experiment in a line: NCI-60 one-dose screen, 48 h (100 = growth as untreated, 0 = no growth, -100 = all killed). The note with it: 10 µM unless noted.
On to `Clc1ccc(NC(Nc2ccc(Cl)cc2)C(Cl)(Cl)Cl)cc1`, for which the growth was 93.3% (inactive) and 83.6% (inactive). The result for `COc1cc(OCc2cccc(-c3ccc(C(O)c4nccs4)cc3)c2C)cc(OC)c1CNCCNC(C)=O` (stereo not given) reads 101% (inactive); that for `O=C(c1ccc(Cl)cc1)N1CCN(c2ccnc3cc(Cl)ccc23)CC1`, 102% (inactive); that for `Ic1ccc2[nH]cc(SSc3c[nH]c4ccc(I)cc34)c2c1`, -21.7% (active). The figure for `O=[N+]([O-])c1ccccc1/C=N\Nc1ccccc1` is 82.5% (inactive) and 87.4% (inactive).

Take `CC(C)=NNc1ccccn1`: the growth was 34.6% (inactive). As for `CC(C)Cc1ccc(C(C)C(=O)NCc2ccc(Cn3c(=O)sn(CCCCl)c3=O)cc2)cc1` (stereo not given), the growth was 102% (inactive) and -23.6% (active). The result for `O=C1/C(=C/c2cccc(O)c2)COc2ccc(O)cc21` reads 52.1% (inactive); that for `CCc1nc2c(=O)[nH]cnc2o1`, 106% (inactive).

Take `O=CC(O)C(O)C(O)CO` (stereo not given): the growth was 130% (inactive) and 91.5% (inactive). Consider `C=C1CC[C@@H]2[C@](C)(COC(C)=O)[C@H](OC(C)=O)CC[C@@]2(C)[C@@H]1CC(Nc1ccc(S(=O)(=O)Nc2cc(C)on2)cc1)C1=CCOC1=O` (stereo not given in full), for which the growth is -2.05% (active). Take `CCc1c(C(=O)N[C@@H]2c3cc(Cl)ccc3CC[C@@H]2O)[nH]c(C)c1C(C)=O`: the growth was 103% (inactive).

In the case of `CCN(CC)CCn1nc2c3c(cccc3c1=O)-c1ccccc1-2`, the growth was 16.9% (inactive). The figure for `CN(C)CCCC1(c2ccc(F)cc2)OCc2cc(-c3cccc4[nH]ccc34)ccc21` (stereo not given) is 31.6% (inactive).

As to `C=CC(=O)Nc1cccc(-c2nc(SC)nc(Nc3ccccc3OC)c2C#N)c1`, the growth was 14.1% (inactive). For `CN1C(=O)N(C)C2Nn3c(s/c(=C\c4ccc(C(F)(F)F)cc4)c3=O)=NC21` (stereo not given), the growth is 98.9% (inactive). The figure for `O=[N+]([O-])c1cnc(Sc2ccncn2)c([N+](=O)[O-])c1` is 11.3% (inactive).

As to `CCOC(=O)NC(/C=C/c1ccccc1)NC(=O)OCC`, the growth is 103% (inactive). The figure for `O=C1CSC(c2ccccc2Cl)N1c1nnc(Cn2cnnc2)o1` (stereo not given) is -17.3% (active); for `C/C(=N\O)C1(O)CCCCC1` it is 83.6% (inactive). The result for `C=CCSc1nnc(NC(=O)CCl)s1` reads 91.5% (inactive); that for `O=C1c2cccnc2C(=O)c2c1c(C(=O)NCCn1ccnc1)c1ccccn21`, 0.989% (active). With `[B-][N+](CC)(CC)c1ccccc1`, the growth is 45.6% (inactive).

As to `N=C(N)c1ccc(-c2ccc(-c3ccccc3)o2)nc1`, the growth is 54.1% (inactive).

With `O=C(Nc1cccc(Cl)c1)c1cc([N+](=O)[O-])ccc1O`, the growth is 44.4% (inactive).

In the case of `O=[N+]([O-])c1ccc(S(=O)(=O)N2CCN(C3=NS(=O)(=O)c4ccccc4N3c3ccccc3)CC2)cc1`, the growth is 96.7% (inactive).

In the case of `Clc1ccc(Nc2nnc(COc3ccccc3)c3ccccc23)cc1`, the growth is -15.7% (active).

As for `N#CC(C#N)N=Nc1ccc(Br)cc1`, the growth is -10.7% (active). The figure for `C=CCOc1c(Br)cc(Br)cc1Br` is 76.2% (inactive); for `COc1cc(CNC(=O)CCCC/C=C/C(C)C)ccc1OCc1nnc(Nc2ccc([N+](=O)[O-])cc2)o1` it is 101% (inactive); for `COCCOc1cnc2ccn([C@H](C)c3nnc4c(F)cc(-c5cnn(C)c5)cn34)c(=O)c2c1` it is 136% (inactive). The result for `Cc1nnc(-n2c(O)cc(=O)n(-c3ccccc3)c2=S)nc1/C=C/c1ccc(N(C)C)cc1` reads 7.92% (active); that for `Fc1ccc(-c2cn3c(nc4ccccc43)c(-c3ccccc3)n2)cc1`, 99.8% (inactive); that for `O=C(Nc1ccc(Oc2ccc(Nc3nc4ccccc4s3)cc2)cc1)Nc1ccc(Cl)c(Cl)c1`, 21.1% (inactive). Regarding `COc1cc(NCCN=C(N)NC(N)=NC(C)C)c2ncccc2c1`, the growth is 74.8% (inactive). Turning to `O=[N+]([O-])c1cccc2ccc(N/N=C/c3ccccc3O)nc12`, the growth was 40.7% (inactive) and 50.5% (inactive). The result for `OCc1cccc(-c2ccc3ncc(-c4nc(NC5CC5)ncc4F)n3c2)c1` reads -62% (active); that for `O=C1/C(=C/c2ccc(O)cc2)Cc2ccc(Cl)cc21`, 60.1% (inactive). With `COc1ccc(C(=O)COC(=O)[C@H](C[Se][Se]C[C@H](NC(=O)c2ccc(Br)cc2F)C(=O)OCC(=O)c2ccc(OC)cc2)NC(=O)c2ccc(Br)cc2F)cc1`, the growth is 2.8% (active). The result for `COc1cccc(-c2nnc(COc3ccc(-c4nc5ccc(C)cc5[nH]4)cc3OC)o2)c1` reads -56.2% (active).
